Sampled rows, rich in hits. Any-hit rate of the full collection: about 4%.
DENV2 CPE: DENV2-induced cell death inhibition | CPE inhibition, % at 9.99 µM | AID 651640 | DENV2-infected cells, cytopathic effect rescue, plate reader | 350,000 compounds, 1.7% hits; in the data active = CPE inhibition above about 20%, passing the limit was not always enough; inconclusive = no clear call, values can overlap the other calls; tested in BHK-21 cells;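 note: 0% = median of neutral control wells and 100% = median of positive control wells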
FGF22 binding: FGF22 (human) thermal shift binding; AID 651658; recombinant FGF22 thermal shift, SYPRO orange fluorescence; percent of sucrose octasulfate shift, DMSO zero; activity (Tm shift, normalised), % at 9.99 µM; 340,000 compounds, 1.5% hits; Q9HCT0;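 active = mean Tm shift, scaled 0 neutral to 100 positive control, at about 1.3% or above, every replicate too, limit read from the data; inconclusive = no clear call, values can overlap the other calls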
Target sequence (Q9HCT0 whole entry, looked up): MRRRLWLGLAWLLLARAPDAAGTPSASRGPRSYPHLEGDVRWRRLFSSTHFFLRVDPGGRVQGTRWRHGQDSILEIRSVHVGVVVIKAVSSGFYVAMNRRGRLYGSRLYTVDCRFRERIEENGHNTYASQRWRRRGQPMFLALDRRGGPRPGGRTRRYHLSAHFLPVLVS
ERAP1 HTS inh: inhibitors of human ERAP1 aminopeptidase; recombinant ERAP1, Leu-AMC fluorescence, 60 min; inhibition, % at 10.7 µM; 340,000 compounds, 0.15% hits;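 active = mean replicate inhibition of at least 30%, or all replicates individually reaching that 30% level; inactive = mean below 30% and not every replicate reaching it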;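 note: 0% = neutral control wells and 100% = L-leucinethiol positive control wells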
AF4-AF9 inh: blocks AF4 peptide binding to human AF9; AlphaScreen, biotin-AF4 peptide binding to FLAG-AF9; inhibition, % at 10 µM; 350,000 compounds, 0.47% hits; AID 651704;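 active = every replicate reaching a set inhibition limit, whatever the replicate mean, cut at about 25% in these data; inconclusive = mean inhibition reaches that limit but some replicates miss it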;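 note: 0% = plate neutral control median and 100% = total signal loss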
RAD52 inh: RAD52 (human) annealing inhibition; P43351; recombinant RAD52 DNA annealing, FRET fluorescence; inhibition, % at 18.7 µM; 360,000 compounds, 0.46% hits; AID 651710;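 active = every replicate showing at least 50% inhibition; inconclusive = mean inhibition at least 50% but not in every replicate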
Target sequence (P43351 whole entry, looked up): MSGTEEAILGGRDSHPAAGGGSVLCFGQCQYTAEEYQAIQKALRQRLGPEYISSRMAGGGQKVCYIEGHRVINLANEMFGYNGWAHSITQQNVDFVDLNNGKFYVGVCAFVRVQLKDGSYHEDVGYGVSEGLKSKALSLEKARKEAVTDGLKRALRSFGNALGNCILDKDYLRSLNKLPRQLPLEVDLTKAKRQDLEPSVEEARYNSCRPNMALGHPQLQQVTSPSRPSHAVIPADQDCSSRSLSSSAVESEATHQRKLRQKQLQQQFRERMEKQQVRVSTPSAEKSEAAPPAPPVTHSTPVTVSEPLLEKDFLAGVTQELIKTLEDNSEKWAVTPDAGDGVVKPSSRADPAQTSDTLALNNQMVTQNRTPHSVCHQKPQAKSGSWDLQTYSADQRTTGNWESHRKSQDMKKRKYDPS
An asterisk follows results filed as active; ? = inconclusive; · = no result shown.

SMILES	DENV2 CPE	FGF22 binding	ERAP1 HTS inh	AF4-AF9 inh	RAD52 inh
CCCNC(=O)N1CC2(CCN(Cc3cccc(OC)c3)CC2)c2c([nH]c3cc(OC)ccc23)[C@H]1CO	-11.5	0.0	·	8.7	·
C[C@H](CO)N1C[C@H](C)[C@H](CN(C)C(=O)Nc2ccc3c(c2)OCO3)Oc2ccc(NC(=O)Nc3cccc4ccccc34)cc2CC1=O	-2.8	-0.1	-1.1	6.2	8.1
CC(=O)OCC1=C(C(=O)O)N2C(=O)C(NC(=O)Cn3nc(C(F)F)c(Cl)c3C)C2SC1 (stereo not drawn)	2.3	43.1*	1.2	-5.2	-19.3
C[C@@H]1CN([C@H](C)CO)C(=O)c2cc(NC(=O)Nc3ccc(C(F)(F)F)cc3)ccc2O[C@@H]1CN(C)Cc1ccncc1	56.7*	-0.3	-2.7	2.2	8.8
CO[C@@H]1CN(C)C(=O)c2cc(NC(=O)NC(C)C)ccc2OC[C@H](C)N(C(=O)CC2CC2)C[C@@H]1C	-0.2	0.0	4.0	-1.3	-11.3
CC(C)C#Cc1ccc([C@H]2[C@@H](CO)N3CCCCN(CC4CC4)C[C@H]23)cc1	-0.2	-0.4	-2.5	10.4	-2.4
OC[C@H]1[C@@H](c2ccc(-c3ccc(F)cc3)cc2)[C@@H]2CN(Cc3ccncc3)CCCCN12	16.6	-0.3	1.7	8.0	-6.9
O=C(C[C@H]1CC[C@H]2[C@@H](COC[C@@H](O)CN2S(=O)(=O)c2ccccc2)O1)NCc1ccc(-c2ccccc2)cc1	-4.7	-0.1	-0.1	5.4	36.4
C[C@H]1CN([C@@H](C)CO)C(=O)c2cccc(NC(=O)C3CCOCC3)c2O[C@H]1CN(C)CC1CCCCC1	43.6*	-0.5	-2.8	-2.8	-5.4
CCC(=O)Nc1ccc2c(c1)C(=O)N(C)[C@@H]1CC[C@H](CC(=O)N[C@@H](C)c3ccccc3)O[C@@H]1CO2	139.3*	-0.2	1.2	1.9	11.5
COC(=O)[C@@H]1[C@@H](CO)[C@@H]2Cn3c(ccc(-c4ccccc4OC)c3=O)[C@@H]2N1CC1CCCC1	-4.4	-0.3	1.1	-0.3	-23.0
COc1ccc(-c2ccc3c(c2)[C@@H]2[C@@H](CCN2C(=O)c2ccc4c(c2)OCO4)[C@@H](CO)N3)cc1	74.2*	-0.3	·	·	·
Cc1ccc(S(=O)(=O)Nc2ccc3c(c2)C(=O)N([C@H](C)CO)C[C@H](C)[C@@H](CN(C)S(=O)(=O)c2ccc(C)cc2)OCCCC[C@H](C)O3)cc1	-6.3	-0.3	-2.5	-3.5	-43.6
COc1ccc(C(F)(F)F)cc1N/C=C/c1nnnn1-c1ccc2ccccc2c1	0.6	-0.2	4.8	-5.4	-11.7
CN(C)CCN1CCN(C2CN(Cc3cn(Cc4ccccc4C(F)(F)F)nn3)S(=O)(=O)C2)CC1 (stereo not drawn)	-5.6	15.0*	-2.4	0.1	-6.2
C[C@@H]1CCCCO[C@@H](CN(C)Cc2ccc(C(=O)O)cc2)[C@H](C)CN([C@@H](C)CO)C(=O)c2cc(NS(=O)(=O)c3cn(C)cn3)ccc2O1	8.6	-0.2	·	·	·
O=C(C[C@@H]1C=C[C@@H](NC(=O)NC2CCCCC2)[C@@H](CO)O1)NCc1ccccc1	5.4	-0.3	-3.6	-1.8	-9.3
O=C(Cn1cccn1)N1CCCC(Nc2ccc(F)c(F)c2)C1 (stereo not drawn)	27.0*	-0.3	-0.4	-1.2	-19.6
O=C(Nc1cc(F)ccc1F)N1CCCCN2[C@H](C1)[C@H](c1ccc(-c3ccccc3)cc1)[C@@H]2CO	36.3*	-0.1	-1.4	-3.8	-3.3
CN(C)CC(=O)Nc1ccc2c(c1)[C@@H]1C[C@H](CC(=O)NCCN3CCCCC3)O[C@H](CO)[C@@H]1O2	-0.7	-0.2	-0.6	0.7	-9.7
Cc1ccc(S(=O)(=O)N2CCOCC2)cc1-c1n[nH]c(=S)n1-c1ccccc1	-5.5	-0.5	46.0*	-4.7	8.8
CC(C)CC#Cc1ccc2c(c1)O[C@@H](CN(C)Cc1ccc(F)cc1)[C@@H](C)CN([C@H](C)CO)S2(=O)=O	45.4*	-0.7	-1.1	1.0	11.8
C[C@H]1CCCCO[C@@H](CN(C)S(=O)(=O)c2cn(C)cn2)[C@@H](C)CN([C@@H](C)CO)C(=O)c2cc(NS(=O)(=O)c3ccc(Cl)cc3)ccc2O1	47.3*	1.0	-1.3	-16.7	-51.1
CCOP(=O)(c1ccccc1)C(O)c1ccc([N+](=O)[O-])cc1 (stereo not drawn)	39.4*	0.0	-1.5	1.3	2.2
O=C(NCc1ccc(F)cc1)[C@H]1[C@H](CO)[C@H]2Cn3c(cccc3=O)[C@@H]1N2CC1CC1	-1.0	-0.1	-4.4	-0.9	-0.5
SMILES	DENV2 CPE	FGF22 binding	ERAP1 HTS inh	AF4-AF9 inh	RAD52 inh
C=C(C)C(=O)Nc1cccc(C2=NOC3(C2)C[C@@H](C(N)=O)N(C(=O)/C(C)=C/C)C3)c1 (stereo partly drawn)	0.2	0.1	4.0	-69.1	-8.3
Cc1cc(C[n+]2ncsc2N)c2ncccc2c1	-0.7	-0.2	-2.1	2.3	17.5
CN1[C@H](C(=O)N2CCOCC2)[C@@H](CO)[C@@H]2Cn3c(ccc(/C=C/c4ccccc4)c3=O)[C@@H]21	-1.3	0.5	-10.8	0.0	-25.4
CC1(C(=O)NS(=O)(=O)c2ccccc2Cl)CCN1C(=O)c1ccco1 (stereo not drawn)	22.3*	0.1	4.6	1.2	-4.6
CCc1ccc(NC(=O)CSc2nc3[nH]ncc3c(=O)[nH]2)cc1	-0.7	43.2*	6.7	1.4	-1.9
CCCNC(=O)[C@@H]1[C@@H](CO)[C@@H]2Cn3c(ccc(-c4ccccc4F)c3=O)[C@H]1N2C(=O)CC	7.6	-0.3	0.0	-2.0	-3.6
CCCC(=O)Nc1ccc2c(c1)OC[C@@H](C)N(Cc1ccccc1)C[C@H](C)[C@H](OC)CN(C)C2=O	?	0.1	3.1	2.5	0.1
COc1cccc(C2CC(=O)NC(SC)=C2C#N)c1 (stereo not drawn)	-4.5	0.1	5.4	25.4*	-2.0
CCNC(=O)C[C@H]1CC[C@@H]2[C@H](COc3ccc(NC(=O)C4CCCCC4)cc3C(=O)N2C)O1	-2.9	-0.6	-0.1	-7.4	-3.6
COc1cc2c(cc1OC)CN(C(=O)CSc1ccc(F)cc1)CC2	4.5	0.2	3.7	1.2	-19.6
COc1ccc2c3c(n(C)c2c1)[C@@H](CO)N(CC1CC1)CC31CN(Cc2ccc(F)cc2)C1	-0.6	·	1.7	29.8*	38.0
CCCNC(=O)N1C[C@H]2[C@@H](c3ccccc31)[C@H](CO)N2Cc1ccc(OC)cc1	-9.8	-1.1	-1.4	0.7	-15.4
O=C(C[C@@H]1CC[C@H]2[C@@H](COC[C@H](O)CN2S(=O)(=O)c2ccccc2)O1)NCC1CCCCC1	7.3	-0.3	1.6	39.4*	53.1*
COc1ccc(S(=O)(=O)N2CCC3(CC2)CN(Cc2ccccc2OC)[C@@H](CO)c2[nH]c4cc(OC)ccc4c23)cc1	7.8	0.0	-0.2	-2.6	52.2*
C[C@H](CO)N1C[C@H](C)[C@H](CN(C)C(=O)NC2CCCCC2)Oc2ccc(NC(=O)Cc3ccccc3)cc2C1=O	33.2*	-0.3	-2.6	-2.0	24.3
O=[S@]1Oc2ccccc2-c2ccccc21	67.5*	-0.2	-1.2	-1.4	-10.9
CNC(=O)C[C@@H]1CC[C@@H]2[C@H](COc3ccc(NC(=O)NCc4ccccc4)cc3C(=O)N2C)O1	-17.7	-0.3	·	·	·

From PubChem BioAssay
